# From the supplement of paper PMC6555819
# What was measured:
# Assay in all cases: PBM binding z-score (relative to random genomic background probes); higher = stronger binding; sequences stand for … in GC…GCGATTGACAGCGTAGAATGAAGG
# [1] = system: RARb homodimer (NR concentration 270 nM)
# Method in brief: (§1)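 Regression normalization was applied to scanned fluorescence from custom Agilent 4×180K protein-binding microarrays. Before scanning, arrays were incubated 1 h with ligand-free nuclear receptor dimers, and binding was detected with antibodies against each partner (one per run). Binding z-scores use the random background probes as reference.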
# [2] = system: RARg:RXRa (NR concentration 270 nM, RXRa partner concentration 90 nM)
# Method in brief: as §1
# [3] = system: RARg homodimer (NR concentration 270 nM)
# Method in brief: as §1
# [4] = system: RXRa DBDmut IVT, anti-RXR (DBD mutation: RXRa K156A/R161A, NR concentration 90 nM)
# Method in brief: as §1
# [5] = system: RXRa homodimer (NR concentration 180 nM)
# Method in brief: as §1
# [6] = system: THRa:RXRa (NR concentration 90 nM, RXRa partner concentration 90 nM)
# Method in brief: as §1
# [7] = system: THRa homodimer (NR concentration 90 nM)
# Method in brief: as §1
# [8] = system: VDR homodimer (NR concentration 270 nM)
# Method in brief: as §1
Sequence,PBM binding z-score [1],PBM binding z-score [2],PBM binding z-score [3],PBM binding z-score [4],PBM binding z-score [5],PBM binding z-score [6],PBM binding z-score [7],PBM binding z-score [8]
TGAATTAGGTTATAAGATCAGGGAACGTTGCAAA,-0.204,0.498,0.508,-0.196,0.503,0.533,0.0659,0.321
CAAACTAGGGCAAGAGGTCAAAGTCCGCTTCCCG,5.19,6.21,5.15,1.74,6.17,3.87,1.23,3.3
CCTACTGGGGCAAAGGTTACCATACTCAGTACGA,2.27,3.72,1.99,0.241,3.86,1.85,-0.303,0.381
CCTGCTAGGTCAGTGGTCAGCTAAAGCAGCTCGC,2.63,2.56,3.82,0.821,0.693,1.51,0.454,-0.319
ATCGAAAGGACGACGAGGTGAGTATACACCGTTT,0.685,1.09,1.42,-0.192,0.371,1.42,0.601,0.0497
ATATGTAGGTTATCGGGTCATTGAGTTTGCGCAT,3.16,3.43,2.61,1.94,3.51,3.42,2.76,5.54
CATACAGGGTCAACTAGGCCAGAGTAGGGACGGC,3.62,5.7,5.42,2.74,6.54,3.74,1.5,2.36
CGTCCAAAGTCAGCAGGTCAGTGAAAGCGACGTG,2.43,1.31,1.5,0.597,0.851,1.05,0.291,0.0938
ACAGACAGGTGAGTGAAGCTAACTCAGCTGGACG,-0.638,-0.0417,0.288,-0.672,-0.0844,-0.381,-1.16,-1.08
GCTAGTTAGTCAGTAAAAGGTCACACACCGGTCG,5.02,4.93,4.43,0.44,5.22,3.49,1.36,1.62
TCAGACAGGTGACGGTAACTCAGGTACGCAGTCG,0.517,0.188,0.328,0.683,0.84,0.492,0.00718,-0.0333
AGACCGAGGGCACGCTGAGTTGATAGCAGAGTAG,1.33,2.22,2.06,1.49,1.31,1.77,-0.237,1.75
ATCGAGAGGTCGTGAGGTGAGTATACAGAAAGGC,2.4,3.66,3.28,1.43,4.24,3.36,1.63,1.87
CCGACTGGGGCAAAGGTTTCCATACTCAGTACGA,0.438,0.385,0.445,0.213,0.448,-0.0772,-0.282,-0.026
CGTGCAAGGTCAGCAGGTCAGTGAAAGCGACGTG,4.76,6.54,7.05,2.5,5.2,4.03,2.04,1.73
ACAATGAGGTTATACGTAGATCAGGGAAGAAAGT,0.975,1.89,1.55,2.02,2.16,2.13,0.593,1.28
CCTCGGAGGACAACAGGAGGTCAGACCTGCCAGA,3.55,3.39,3.43,0.289,1.93,2.83,1.02,1.25
TCTTGTAGATCAAACAGGTTAAGAAAGCCTGAGT,0.167,0.214,0.186,0.683,0.587,0.607,-0.548,0.0762
GCATTTAGGTAATACAAGGTGAAAGTCCGATTGT,1.06,0.319,0.48,0.617,0.375,3.89,1.59,0.0936
CCTTACGGGTCACGAGGTTTTAGCACGACGAGCG,3.71,5.63,5.4,1.57,6.87,3.12,0.658,1.4
CAGACTAGGTCACCGGAAGGTCAAAGTCCGCATG,5.55,8.29,7.56,1.74,6.56,4.37,2.62,3.42
CAAACTAGGTCAAAGTCAAAGTCGGTTTGTGCCA,3.06,3.87,4.41,2.32,3.11,2.81,0.817,1.05
GATACAGGGTCAGCTGGAGGCCAGAGTATGGAAA,3.23,6.73,5.23,1.38,4.35,3.16,0.136,0.57
TCTAGCAGGCCAGAGGGTCACTCTAGAGGTACGG,2.57,2.42,1.97,0.248,2.34,1.4,-0.529,0.422
GGAACGAGGGCATGTTGATAGCAGAGTTTGATGG,1.11,0.813,1.38,2.25,0.438,1.1,0.428,1.6
AGTCAAAGTTCAGGACGAGCTAACGTAAAGCACG,2.77,4.22,4.84,2.68,2.83,1.95,0.278,1.5
CTCGAAAGGTCGTGCTCAGGTGCGTATACCAAAC,2.4,4.1,3.38,2.27,4.39,2.69,0.271,1.45
CGTCCAAGGTCATAGGAGGTAAGTGAAGACAGAT,3.21,5.58,5.93,3.37,5.29,4.6,2.43,2.6
